Epigenetic reg: regulators of epigenetic silencing causing reporter derepression in mouse cells; AID 1865; murine LDR cells, GFP reporter derepression, 30 h; 280,000 compounds, 0.2% hits; Potency, µM (titrated, usually from 53.9 µM), without a hit: at the top dose GFP activation, hits mostly activators; note: % of control where 0% means no effect; nearly all actives have a fitted effect of over 60% in size
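Reporter derepression read as number of fluorescent GFP-positive objects, 20-120 um in size, counted by laser-scanning cytometer. Mouse LDR line with an epigenetically silenced CMV-GFP locus; compound incubation 30 h, 37 C.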
VP16 counter: Gal4-VP16 reporter inhibition counter-screen; Drosophila S2 Gal4-VP16 UAS-luciferase, luminescence, 20 h; 310,000 compounds, 3.5% hits; Potency, µM (titrated, usually from 53.6 µM), without a hit: at the top dose activity, negative = inhibition, hits mostly inhibitors;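 note: Gal4-VP16 expression switched on by copper sulfate through the metallothionein promoter; % is set by controls: 0 for no effect and ±100 for the full control effect; nearly all actives have a fitted effect of over 50% in size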
Sfp PPTase inh: blocks B. subtilis Sfp PPTase activity. Potency, µM, inactives show largest response in the series, negative = inhibition, usual class: inhibitors. Biochemical Sfp PPTase activity, qHTS. 310,000 compounds, 3.5% hits;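 note: the enzyme is Sfp with the accession as filed and its product quenches rhodamine fluorescence; 0% = enzyme reaction without inhibitor and -100% = no enzyme wells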
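Reaction rates are the 30-min fluorescence difference (ex 525, em 598 nm) in wells containing 15 nM Sfp, 5 uM rhodamine-CoA and 12.5 uM BHQ-2-YbbR at pH 7.6 with 10 mM MgCl2.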
RORgamma inh: blocks mouse ROR gamma transcriptional activity; P51450; Drosophila S2 Gal4-RORgamma UAS-luciferase reporter, 20 h; Potency, µM (titrated, usually from 53.6 µM), for inactives: top-dose activity change, negative = inhibition, actives largely listed as inhibitors; 310,000 compounds, 5.4% hits; AID 2551; note: % is set by controls: 0 for no effect and ±100 for the full control effect; nearly all actives have a fitted effect of over 60% in size
Target sequence (P51450 whole entry, looked up, the tested form may be a part): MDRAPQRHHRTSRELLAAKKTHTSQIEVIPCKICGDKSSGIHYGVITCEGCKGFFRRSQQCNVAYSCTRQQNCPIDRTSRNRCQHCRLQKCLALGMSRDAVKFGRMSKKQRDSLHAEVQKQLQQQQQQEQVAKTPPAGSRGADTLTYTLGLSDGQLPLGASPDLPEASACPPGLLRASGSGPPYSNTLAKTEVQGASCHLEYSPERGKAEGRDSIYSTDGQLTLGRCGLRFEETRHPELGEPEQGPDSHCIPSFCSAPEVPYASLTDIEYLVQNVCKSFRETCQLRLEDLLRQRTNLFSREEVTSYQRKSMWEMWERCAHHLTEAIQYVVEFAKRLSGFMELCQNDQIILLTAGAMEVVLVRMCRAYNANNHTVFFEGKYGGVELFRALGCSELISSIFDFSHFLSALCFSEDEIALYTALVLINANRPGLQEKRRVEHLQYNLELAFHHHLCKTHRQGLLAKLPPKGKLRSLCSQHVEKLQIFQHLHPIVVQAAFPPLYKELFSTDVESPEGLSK
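Luminescence from a UAS-regulated Photinus luciferase reporter in stably transfected Drosophila Schneider cells is measured; decreased signal marks ROR gamma inhibition. Fusion expression is induced by 700 uM copper sulfate for 20 hr.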
PINK1 modulator: modulators of PINK1 expression; PINK1 immunofluorescence, high-content cytometry, 24 h; Potency, µM (doses to about 76.6 µM), for the others: at the highest dose activation (PINK1 increase), most hits filed as activators; 410,000 compounds, 0.2% hits; active = well fitted activation curve with a large enough effect; inconclusive = small, poorly fitted or top-dose-only effect; cell line not stated here; note: % of control where 0% means no effect; nearly all actives have a fitted effect of over 65% in size
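Fluorescence from anti-PINK1 antibody, together with nuclear and cell stains, was scanned on a laser-scanning cytometer. Before staining, stable-line cells were incubated 24 hours with compounds at 5 concentrations; primary antibody 12 h at 10 degrees C.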
ClpP mod: qHTS Assay for Activators of ClpP. purified B. subtilis ClpP, FRET peptide cleavage, 20 min. Potency, µM (series often up to 57.5 µM), without a hit: at the highest dose activity change, negative = active. AID 651965, 2013. 340,000 compounds, 1.9% hits; active = well fitted falling curve with a large enough effect; inconclusive = small, poorly fitted or top-dose-only effect; inactive = no such curve, though single readings can be large or run the other way; note: the source files actives as falling curves though it sought activators and does not explain the sign; nearly all actives have a fitted effect of over 65% in size
Target sequence (P80244 whole entry, looked up): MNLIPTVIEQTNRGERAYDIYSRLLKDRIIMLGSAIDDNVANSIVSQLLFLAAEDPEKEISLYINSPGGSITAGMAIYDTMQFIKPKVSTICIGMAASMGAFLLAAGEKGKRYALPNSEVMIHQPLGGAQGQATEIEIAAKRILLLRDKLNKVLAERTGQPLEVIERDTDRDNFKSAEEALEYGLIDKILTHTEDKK
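Purified B. subtilis ClpP, 10 microg/mL final in Tris/HCl pH8 with KCl, BSA, glycerol and Tween-20, cleaved an Abz/nitrotyrosine-quenched decapeptide. Fluorescence (ex 320, em 430) was read at 0 and 20 min at room temperature. Delta was normalized to 5.8 microM ADEP and DMSO/no-enzyme controls.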
Active calls of the source: *; ? = inconclusive; / = no result shown; [ ] = remark or other dose. The list is not random: actives were taken first. Their share in the collection is about 8.1%. Unless noted, calls come from the whole dose curve; as a rule, active = well fitted curve in the direction sought with a large enough effect; inconclusive = small, poorly fitted or top-dose-only effect, or another doubt; inactive = no such curve, though single readings can be large; an effect the other way counts as inactive or inconclusive. Potency is the fitted concentration of half-maximal effect.

SMILES | Epigenetic reg | VP16 counter | Sfp PPTase inh | RORgamma inh | PINK1 modulator | ClpP mod
COc1ccc(CNC(=O)NCCc2c[nH]c3ccccc23)cc1 | / | -3.4% | -27.1% | 21.9% | -0.8% | -2.1%
CC(C)(C)NC(=S)NNC(=O)c1cccc(Br)c1 | 17.8µM* | ? | 11.4% | 4.47µM* | 1.5% | 5.6%
Cc1cccc2sc(NNC(=O)c3cc(=O)c4ccccc4o3)nc12 | 4.8% | ? | 44.7µM* | 3.98µM* | 1.8% | 2.9%
Cc1csc2nc(COC(=O)CNC(=O)c3ccccc3Cl)cc(=O)n12 | 0.8% | / | / | / | 0.3% | ?
CN1C(=O)c2ccccc2N(C)C1c1ccc2c(c1)OCO2 (stereo unspecified) | -0.5% | 7.4% | 6.8% | 10.8% | 4.4% | 25.1µM*
c1ccc(N2CCN(CCCOc3ccc4c(c3)OCO4)CC2)cc1 | 3.0% | -7.9% | -15.7% | 6.4% | / | /
COC(=O)NNC(=O)c1ccc(Cl)cc1Cl | 0.0% | -0.2% | -1.0% | -6.7% | 2.2% | 1.1%
O=C(CSC1=Nc2ccccc2C2CC=NN12)Nc1ccc2c(c1)OCO2 (stereo unspecified) | -1.9% | 3.6% | -4.8% | -37.4% | 1.4% | -1.7%
Cc1ccc(-c2nc3cnccn3c2Nc2ccc3c(c2)OCCO3)o1 | 0.0% | / | 35.5µM* | -12.0%[0.365 µM] | -4.4% | -0.4%
Cc1ccsc1/C=N/NC(=O)CSCc1ccc(Cl)cc1 | 1.5% | 10µM* | -3.6% | 11.2µM* | -0.5% | -2.5%
CN1Cc2c(N3CCOCC3)nc3sc(C(=O)c4ccc(Br)cc4)c(N)c3c2CC1(C)C | -6.2% | ? | 44.7µM* | 11.2µM* | -2.7% | /
Cc1onc(-c2ccccc2Cl)c1C(=O)Nc1nnc(C2CCCCC2)s1 | / | / | / | / | -1.2% | -1.5%
CC1=CC(c2ccc(Cl)cc2)n2nc(NS(=O)(=O)c3ccc(C)cc3)nc2N1 (stereo unspecified) | 0.8% | 0.9% | -4.0% | 0.0% | -5.3%[38.3 µM] | 22.4µM*
CCOc1cc(NC(=S)NCC2CCCO2)c(OCC)cc1NC(=O)c1ccccc1 (stereo unspecified) | 2.5% | 11.2µM* | 3.5% | 6.31µM* | / | -0.5%
CN(C)C(=O)COC(=O)c1ccccc1OCC(=O)Nc1ccc(Br)cc1 | / | / | / | / | 0.7% | -1.9%
O=C1C=C(N2CCCCC2)C2(CCCCC2)O1 | 2.2% | 10.6% | 22.8% | -10.4% | 1.2% | 0.7%
COc1cccc(C(=O)NCC2Cc3cccc(-c4cccnc4)c3O2)c1 (stereo unspecified) | / | / | / | / | 0.0% | /
COC(=O)c1sccc1NC(=O)c1c(Cl)cccc1Cl | / | -8.3% | 0.5% | -4.1% | 3.3% | -3.6%
COc1ccc(-c2nc(SCC(=O)Nc3ccc4c(c3)OCCO4)c(-c3ccc(F)cc3)[nH]2)cc1 | 5.5% | / | / | / | 7.0% | -4.9%
Cc1ccccc1C(=O)NC(=S)NC1CCSC1=O (stereo unspecified) | 0.0% | -19.2% | 6.8% | 11.2µM* | 0.5% | -0.7%
N#Cc1c2c(c(Cl)n3c1nc1ccccc13)CCCC2 | / | / | / | / | 0.5% | -26.2%
O=C(NNC(=S)NC(=O)c1sc2ccccc2c1Cl)c1ccc(Cl)cc1 | 1.0% | 12.6µM* | -13.2% | 5.01µM* | 13.3% | -1.1%
Cc1ccc(N2C(=O)C3C4C=CC(CC4)C3C2=O)cc1[N+](=O)[O-] (stereo unspecified) | / | ? | 31.6µM* | -10.9% | 1.5% | -2.3%
O=C(Nc1ccc(Cl)c(Cl)c1)Nc1ccccc1C(=O)O | -2.7% | ? | 25.8% | ? | 0.1% | /
Fc1ccc2[nH]c3c(N4CCN(c5ccccc5)CC4)ncnc3c2c1 | 0.0% | / | -3.1% | 3.7%[0.365 µM] | 6.3% | 6.8%
SMILES | Epigenetic reg | VP16 counter | Sfp PPTase inh | RORgamma inh | PINK1 modulator | ClpP mod
O=C(NNC(=O)c1cc2ccccc2cc1O)c1cccs1 | / | ? | 10.2% | 20µM* | 0.9% | /
CCOC(=O)c1[nH]c(C)c(CCC(=O)Nc2cccc(SC)c2)c1C | -0.5% | / | / | / | 0.2% | -2.7%
CCCC(=O)NC(=S)Nc1sc2c(c1C(N)=O)CCC2 | 0.0% | 15.9% | 39.8µM* | ? | 0.4% | 0.2%
COc1cccc2c(=O)c(SC(F)(F)C(F)C(F)(F)F)c(C)[nH]c12 (stereo unspecified) | 0.9% | -6.7% | -4.3% | -4.3% | 8.2% | ?
O=C1NN(c2ccccc2)C(=O)/C1=C\c1ccc(-c2cc([N+](=O)[O-])ccc2O)o1 | 13.3% | -8.1% | 79.4µM* | 2.6% | 0.2% | /
Cc1ccc(OCC(=O)N2CCOCC2)cc1C | 1.3% | 4.4% | 4.5% | 10.4% | -0.7% | -1.9%
O=C(Nc1cccc(Cl)c1)c1cc(S(=O)(=O)NCCc2ccc(Cl)cc2)ccc1F | ? | 10µM* | 27.1% | ? | ? | 1.1%
COc1ccc(-c2cn3c(n2)sc2cc(C(=O)Nc4cc(Cl)ccc4C)ccc23)cc1 | 0.0% | / | / | / | 1.8% | ?
Nc1c(C(=O)Nc2ccccc2)sc2nc(N3CCOCC3)c3c(c12)CCCC3 | / | / | / | / | 5.4% | 4.7%
FC(F)(F)c1cnc(N/N=C/c2ccncc2)c(Cl)c1 | -3.4% | ? | 15.3% | 12.6µM* | 1.5% | -0.6%
Cc1csc(NC(=O)c2ccc(C)c([N+](=O)[O-])c2)n1 | -1.3% | 14.1µM* | ? | ? | 1.2% | 1.5%
Cc1cc(C)c(C)c(/C=C(/C#N)C(N)=S)c1C | -0.9% | 15.8µM* | -5.5% | 6.31µM* | -2.3%[38.3 µM] | 0.6%
COc1ccc(N2CCN(C(=O)c3ccccc3)CC2)c([N+](=O)[O-])c1 | -0.1% | -9.2% | 9.5% | 63.1% | 0.2% | /
c1ccc(N2CCN(c3ccccc3)C2c2ccncc2)cc1 | 0.7% | -29.7% | 79.4µM* | ? | / | -0.1%
COc1ccc2c(c1)OC(C)CN(CCNC(=O)C1CCOC1)C2 (stereo unspecified) | / | / | / | / | 1.8% | /
COc1ccc(CCN2C(=O)CN(C3CCC(C)CC3)C(=O)C2c2ccc(OC(C)C)c(OC)c2)cc1OC (stereo unspecified) | -0.6% | / | / | / | 0.9% | 2.6%
CC1CCC(C(C)C)C(OC(=O)C[n+]2cc(-c3ccc(Cl)cc3)n3c2CCCCC3)C1 (stereo unspecified) | -0.4% | 10µM* | -1.1% | -104.9% | ? | /
Nc1ccccc1N=c1ssnc1Cl | -4.1% | -20.4% | 1.58µM* | -40.1% | 1.5% | 3.6%
Cn1c2ccccc2n2c(=O)c(Cl)c(-c3ccccc3)c(C#N)c12 | 7.3% | 19.1% | -5.8% | -17.9% | 4.9% | 28.2µM*
Cn1c(=O)c(NC2CCCCC2)c2c3c(cccc31)C(=O)c1ccccc1-2 | 0.126µM* | 2.0% | -24.7% | -11.2% | 15.3% | /
CC1=CC(c2ccc(Cl)cc2)n2nc(N3C(=O)CCC3=O)nc2N1 (stereo unspecified) | -1.2% | 6.2% | -4.8% | 0.0% | -1.7% | 10µM*
CCCCC1OC2(C)OC(=N)C1(C#N)C(C#N)(C#N)C2c1ccccc1 (stereo unspecified) | 1.0% | 1.1% | 21.2% | -14.1% | -1.6% | 31.6µM*
Cn1c(=O)c(=O)n(C)c2cc(N3CCOCC3)c(NS(=O)(=O)c3ccc(F)c(Cl)c3)cc21 | 0.0% | 1.1% | 9.7% | -3.5% | -0.2% | -5.3%
